Screening results: PubChem BioAssay, several laboratories
Calb FLC – affects C. albicans growth with fluconazole | C. albicans CaCi-2 (fluconazole-resistant clinical isolate) + fluconazole, Alamar Blue growth, 48 h | growth inhibition, % (concentration not given with the values) | actives 0.57% (n = 300,000) | AID 1979;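 active = growth inhibition above about 58% in most replicates, limit read from the data, passing the limit was not always enough; inconclusive = exactly half the replicates above a set limit; inactive = most replicates below a set limit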;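 also: all wells also contain fluconazole at 8 µg/ml as a sub-toxic cotreatment; 0% = median of DMSO wells and 100% = median of geldanamycin control wells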
ALR H2O2 inh – human ALR oxidase inhibition via reduced H2O2 | P55789 | purified ALR, DTT oxidation, H2O2 HRP-luminol luminescence | inhibition, % (concentration not given with the values) | actives 3.8% (n = 290,000) | AID 485317;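 active = mean replicate inhibition above about 79%, with every replicate also reaching it, limit read from the data; inconclusive = only one of the two criteria met; inactive = mean below limit and not every replicate reaching it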
Target sequence (P55789 whole entry, looked up): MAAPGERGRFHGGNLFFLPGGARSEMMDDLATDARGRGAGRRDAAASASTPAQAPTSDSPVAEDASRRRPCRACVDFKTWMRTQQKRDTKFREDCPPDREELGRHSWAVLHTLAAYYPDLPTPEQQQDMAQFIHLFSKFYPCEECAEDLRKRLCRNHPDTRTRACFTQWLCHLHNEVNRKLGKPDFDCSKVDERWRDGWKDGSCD
PP1 counter – PP1-alpha (human) inhibition in PP5 counter-screen; purified PP1alpha, OMFP fluorescence; P62136; actives 0.9% (n = 320,000); AID 2235; inhibition, % at 6.7 µM;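 active = inhibition above the mean inhibition of all tested compounds plus 3 SD, computed separately for each screening campaign, cut at about 15% in these data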
Target sequence (P62136 whole entry, looked up): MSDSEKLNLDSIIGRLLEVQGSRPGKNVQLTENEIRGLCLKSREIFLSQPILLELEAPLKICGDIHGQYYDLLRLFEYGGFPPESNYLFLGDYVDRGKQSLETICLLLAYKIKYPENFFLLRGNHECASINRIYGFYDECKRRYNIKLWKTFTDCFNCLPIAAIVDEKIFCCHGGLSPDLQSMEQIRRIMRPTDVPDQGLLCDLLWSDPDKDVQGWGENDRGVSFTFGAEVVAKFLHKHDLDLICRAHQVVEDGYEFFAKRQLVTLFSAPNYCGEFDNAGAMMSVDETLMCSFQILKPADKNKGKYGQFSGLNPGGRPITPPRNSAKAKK
CSC inhib – blocks cancer stem cells | cancer stem cell-like cells viability, luminescence | inhibition, % at 7.5 µM | actives 1.1% (n = 300,000); in the data active = inhibition above about 75%; inconclusive = no clear call, values can overlap the other calls; tested in HMLE shEcad cells
PP5 inh – inhibitors of human protein phosphatase 5 (PP5); inhibition, % at 6.7 µM; purified PP5c, OMFP substrate fluorescence; P53041; AID 1987; actives 0.18% (n = 320,000);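 active = inhibition above the campaign's mean inhibition across all tested compounds plus 3 SD, cut at about 9.5% in these data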;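 also: 0% = DMSO only and 100% = 100 µM cantharidin control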
PP1 inh confirm – human PP1 phosphatase inhibition, confirmation. shares compounds with PP1 counter. purified PP1alpha, OMFP substrate fluorescence. actives 52% (n = 1,900). inhibition, % at 6.7 µM;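 active = mean PP1 inhibition above a set limit taken from the earlier primary screen, cut at about 15% in these data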
PP5 counter – PP5 phosphatase inhibition, counter-screen for PP1 inhibitors. shares compounds with PP1 counter. purified PP5c, OMFP fluorescence. inhibition, % at 6.7 µM. actives 4% (n = 1,900). AID 2360;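 active = mean PP5 inhibition over triplicate wells above about 9.5% taken from the earlier PP1 screen, limit read from the data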
The depositor's hits bear a star; ? = inconclusive; / = not tested or not shown. Most compounds without a hit are left out; they make up all but 5.4% or so of the library.

SMILES	Calb FLC	ALR H2O2 inh	PP1 counter	CSC inhib	PP5 inh	PP1 inh confirm	PP5 counter
COc1ccc(NC(=O)C(=O)NCCCn2ccnc2)cc1	-22.1	-13.1	-4.1	-2.7	0.4	/	/
O=C(COc1ccc(F)cc1)Nc1nc(-c2ccccn2)cs1	90.4*	-11.3	26.7*	16.8	4.9	34.7*	-3.0
COc1cc(/C=C2\C(=N)N3N=C(S(C)(=O)=O)SC3=NC2=O)cc(OC)c1OCCOc1ccccc1C	6.1	53.1	29.8*	-3.0	8.0	11.4	-1.1
Cc1nc2ccccc2c(=O)n1CCc1ccccc1	-12.7	-20.1	-1.2	-5.4	8.4	/	/
Cc1ccc(S(=O)(=O)CCC(=O)Nc2nc(-c3ccccn3)cs2)cc1	/	69.9	27.2*	26.8	1.6	40.3*	2.4
Cc1ccc(CCNC(=O)C2CCC(=O)N2Cc2ccc(F)cc2)cc1 (stereo not drawn)	0.2	-5.0	-2.7	-10.8	0.1	/	/
COC(=O)C1(C)NC(c2ccc(OC)cc2)C2C(=O)N(c3ccccc3)C(=O)C21 (stereo not drawn)	/	-29.1	-4.8	-0.1	0.7	/	/
O=C1COc2ccc(C(=O)COC(=O)/C=C/c3ccc(Br)o3)cc2N1	21.1	6.0	21.9*	-1.9	0.8	25.6*	-1.3
COc1ccc(NC(=O)CSc2nc3ccccc3c(=O)n2Cc2cccs2)c(OC)c1	1.9	/	-3.6	-0.7	-1.1	/	/
Cc1ccc(NC(=O)Nc2nnc(-c3ccncc3)s2)cc1C	53.0	44.6	25.4*	36.2	1.7	29.1*	-2.9
COc1ccccc1/C=N\Nc1cn[nH]c(=O)c1Cl	15.7	10.9	-1.1	5.2	0.5	/	/
O=C(O)C1C2CCC(O2)C1C(=O)Nc1cccc(F)c1 (stereo not drawn)	-5.5	-0.1	54.6*	-1.8	52.1*	9.5	17.3*
Cn1c(C(=O)N2CCCC(Nc3ccc(F)cc3)C2)cc2ccccc21 (stereo not drawn)	-9.0	41.5	-1.5	17.4	0.0	/	/
O=C(O)c1cc(NN=Nc2ccc(Br)cc2)cc([N+](=O)[O-])c1	-8.6	-0.2	1.2	0.1	4.8	/	/
CC(=O)NC(c1ccc(C)cc1)c1cc([N+](=O)[O-])c2cccnc2c1O (stereo not drawn)	108.5*	-6.5	18.5*	103.7*	5.8	21.2*	3.2
Cc1ccc(C(=O)Nc2nnc(NC(=S)Nc3ccccc3)s2)cc1	8.5	26.0	21.3*	?	3.3	24.4*	0.2
CC/C(=N\NC(=S)Nc1cccc(C)c1)c1ccccc1	5.1	-6.0	2.8	12.2	2.9	/	/
CC1CCN(C(=O)Cn2c(SCC(=O)Nc3nccs3)nc3ccccc32)CC1	11.4	-3.9	-6.7	-5.3	-1.2	/	/
Cc1nc(S/C(=C/c2ccc(-c3cc(Cl)ccc3C)o2)C(=O)O)n[nH]1	-0.5	3.9	18.8*	37.1	2.7	18.4*	1.4
CC(C)CN(C(=O)COC(=O)c1ccc(Cl)nc1)c1c(N)n(Cc2ccccc2)c(=O)[nH]c1=O	/	1.6	-0.9	-4.2	-0.5	/	/
Cc1ccc(C)c(NC(=O)CN(C)C(=O)c2ccncc2)c1	-0.7	-6.5	-3.6	-13.1	-1.2	/	/
NNC(=O)Cn1c(SCc2ccccc2)nc2ccccc21	-3.6	2.9	17.6*	0.4	-0.3	-1.4	-0.3
COc1ccc2[nH]c3c(c2c1)CCn1c-3nc2ccccc2c1=O	/	-2.0	26.2*	/	1.1	21.6*	-5.5
Cc1ccc(S(=O)(=O)Nc2nc3ccccc3s2)cc1	40.9	-5.0	4.5	-4.9	2.5	/	/
O=C(Nc1nnc(C2CC2)o1)c1ccc(S(=O)(=O)N2CCc3ccccc3C2)cc1	61.8	30.9	30.1*	30.9	-2.0	31.0*	-1.0
SMILES	Calb FLC	ALR H2O2 inh	PP1 counter	CSC inhib	PP5 inh	PP1 inh confirm	PP5 counter
N#Cc1ccccc1Sc1ccccc1C(=O)OCC(=O)NC12CC3CC(CC(C3)C1)C2	-75.7	-7.1	14.4	7.9	4.6	/	/
Cc1ccc(-n2c(C)cc(-c3csc(N)n3)c2C)cc1	7.0	-1.7	19.4*	-1.8	-1.1	2.5	-2.5
Cn1c(-c2ccccc2)nc2cnccc21	-3.1	/	1.3	-11.1	1.1	/	/
Cc1ccc(OCC(=O)Nc2nc(-c3ccccn3)cs2)c(C)c1	-8.0	-5.7	43.1*	/	7.2	41.5*	-3.2
COc1cc(Br)cc2cc(C(=O)N3CCN(C(=O)c4ccco4)CC3)c(=O)oc12	-8.4	-2.1	-3.2	-14.3	-0.6	/	/
CC1CCCN(S(=O)(=O)c2ccc(C(=O)Nc3nnc(-c4ccccn4)o3)cc2)C1 (stereo not drawn)	-6.4	13.7	18.2*	25.5	1.5	15.2*	-1.0
O=C(COc1cc(O)c2c(=O)cc(-c3ccccc3)oc2c1)c1ccc(F)cc1	47.8	1.9	3.6	-6.7	1.4	/	/
COc1ccc(C(=O)Nc2ccc(Cl)cc2C(=O)N2CCCC(C)C2)cc1 (stereo not drawn)	-16.1	5.1	59.7*	-6.8	-1.2	-1.4	-1.5
CCC(=O)N1CCc2cc(S(=O)(=O)CCC(=O)Nc3ccc(C(C)=O)cc3)ccc21	-33.8	33.7	0.6	9.7	0.2	/	/
Cc1ccc(NCc2nnc(SCC(=O)N(Cc3ccccc3)C(C)(C)C)o2)c(C)c1	16.5	8.1	7.3	35.2	5.4	/	/
Cc1ccc(-n2nc(C(=O)O)cc2-c2ccccc2)cc1	24.9	-2.9	33.1*	-5.1	-1.0	30.7*	-4.3
Cc1ccc(C(=O)Nc2nc(-c3ccccn3)cs2)o1	-2.1	-0.8	23.4*	31.1	0.3	12.9	-1.7
Cc1cc(N2CCC(C(N)=O)CC2)nc(-c2ccccc2)n1	-0.2	-2.8	1.4	5.9	2.3	/	/
CCC(=O)NC(c1ccc(C)cc1)c1cc([N+](=O)[O-])c2cccnc2c1O (stereo not drawn)	109.8*	-98.3	39.4*	100.4*	0.6	12.1	12.2*
CCOc1ccc(C2NC(=O)Cc3cc(OC)c(OC)cc32)cc1 (stereo not drawn)	-1.9	3.9	23.7*	-11.3	-0.6	-2.4	0.9
Cc1ccn2c(NC(=O)c3cccs3)c(-c3ccccc3)nc2c1	-8.2	-1.3	-0.1	-11.3	3.3	/	/
O=C(Nc1cccc(C(F)(F)F)c1)c1ccc2nc(-c3ccco3)c(-c3ccco3)nc2c1	-10.5	1.5	32.3*	28.6	0.7	11.5	-0.2
